Data on five compounds can be found in PubChem BioAssay.

Assay [1] in a line: small molecules captured by biotinylated probe aFSTL3 – biochemical, small-molecule microarray, fluorescence 635/667, stem cell growth factor project, primary screen (AID 1064).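 Further: measures binding of the biotinylated anti-FSTL3 antibody to printed compounds.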 To be noted: higher = more signal.
Assay [2] can be described thus: binders from COS7 lysate, DM2A8 probe, primary screen, torsin A project, cell lysate, small-molecule microarray, fluorescence 635/667 (AID 1065). To be noted: higher = more signal, COS7 lysate expressing mutant human TOR1A.
Assay [3] can be described thus: small molecules captured by biotinylated probe aFGF2 – biochemical, small-molecule microarray, fluorescence 635/667, stem cell growth factor project, primary screen (AID 1067).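 Further: measures binding of biotinylated aFGF2 protein to printed compounds on slides; z-score merges feature fluorescence and signal-to-noise across triplicate slides.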 To be noted: higher = more signal.
Assay [4] in a line: small molecules captured by biotinylated probe aFGF10 – biochemical, small-molecule microarray, fluorescence 635/667, stem cell growth factor project, primary screen (AID 1071).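 Further: score merges 667 nm spot intensity and signal to noise from triplicate slides.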 To be noted: higher = more signal.
Assay [5] addresses Neurogenic locus notch homolog protein 2 (Homo sapiens) (UniProt Q04721). Put plainly: small molecules binding Notch2 protein – biochemical, small-molecule microarray, 635 nm fluorescence, stem cell growth factors, primary screen (AID 1073). Particulars: higher = more signal.
Assay [6] has as its target Pro-neuregulin-1, membrane-bound isoform (Homo sapiens) (UniProt Q02297). The experiment in a line: small molecules binding neuregulin-1 protein – biochemical, small-molecule microarray, fluorescence 635/667, psychiatric disease protein project, primary screen (AID 1075).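 Further: score combines 667 nm spot fluorescence with signal to noise.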 Particulars: NRG1 binding, 635 nm fluorescence, higher = more signal.
For assay [7], the system named is Neuregulin-1 EGF-like domain. Put plainly: small molecules binding NRG1 EGF domain – biochemical, small-molecule microarray, 635 nm fluorescence, primary screen (AID 1081).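 Further: binding of the protein to compounds printed on small-molecule microarray slides.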 Particulars: higher = more signal.
Assay [8] can be described thus: FRG1 expression reporter modulators in myotubes – cell-based, C2C12 myotubes, firefly/Renilla luciferase, luminescence, FRG1 inhibition for FSHD, primary screen (AID 1084). Particulars: FRG1 promoter luciferase, higher = more signal, called active from +8 up or from −8 down.
Assay [9] in a line: small molecules captured by biotinylated probe aFST – biochemical, small-molecule microarray, fluorescence 635/667, stem cell growth factor project, primary screen (AID 1086).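 Further: score merges 667 nm fluorescence with signal-to-noise of each printed compound spot.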 To be noted: higher = more signal.
A short description of assay [10]: binders of probe aHhip on microarray, primary screen, stem cell growth factor project, biochemical, small-molecule microarray, fluorescence 635/667 (AID 1087).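 Further: score merges spot fluorescence at 667nm with spot signal to noise ratio.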 Particulars: higher = more signal.
For assay [11], the system named is PRMT1 (protein arginine N-methyltransferase 1). Put plainly: small molecules binding arginine methyltransferase PRMT1 – biochemical, small-molecule microarray, 635 nm fluorescence, primary screen (AID 1088).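 Further: binding of Prmt1 protein to compounds spotted on small-molecule microarray slides.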 To be noted: higher = more signal.
The nature of assay [12]: growth effects on S. cerevisiae YJM789 – YJM789 clinical isolate, OD600, 24 h, basal, primary screen (AID 1089).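 Further: growth of clinical yeast isolate S. cerevisiae YJM 789 seeded 1000 cells per well; test concentration not given here.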 Particulars: higher = more signal, called active from +8 up or from −8 down.
Assay [13] in a line: S. pombe growth modifiers, basal conditions – strain 972, OD600, 24 h, no modulator, primary screen (AID 1090).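 Further: basal condition with compound alone and no growth modifier present; test concentration not given here.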 Particulars: S. pombe 972 growth, higher = more signal, called active from +8 up or from −8 down.
Assay [14] in a line: budding yeast growth modifiers under rapamycin – strain BY4716, OD600, 96 h, primary screen (AID 1091). Further: test concentration not given here. Particulars: S. cerevisiae BY4716 + rapamycin, higher = more signal, called active from +8 up or from −8 down.
Assay [15] deals with Torsin-1A-interacting protein 2 (Homo sapiens) (UniProt Q8NFQ8). Put plainly: small molecules binding lysate-expressed LULL1 – cell lysate, human LULL1 lysate, 635/667 nm fluorescence, primary screen (AID 1092).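 Further: probe is lysate of COS7 cells overexpressing human LULL1; score merges per-feature 667 nm fluorescence with signal-to-noise.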 To be noted: small-molecule microarray, hLULL1 lysate binding, 635 nm fluorescence; higher = more signal.
Assay [16] can be described thus: optical density change of DRC41 E. coli – strain DRC41, OD650, 24 h, E. coli filamentation project, primary screen (AID 1093).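 Further: MC1000 strain lacking acrAB efflux and sulA so SOS filamentation is blocked; test concentration not given here.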 To be noted: E. coli DRC41 growth, higher = more signal, called active from +8 up or from −8 down.
A short description of assay [17]: probe aLefty2 binding to arrayed compounds – biochemical, biotinylated probe, 635/667 nm fluorescence, primary screen (AID 1094).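 Further: score merges spot fluorescence near 667 nm with spot signal-to-noise ratio.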 Particulars: small-molecule microarray, higher = more signal.
Assay [18] deals with Noggin (protein binding on small-molecule microarray). The experiment in a line: small molecules binding Noggin protein – biochemical, 635/667 nm fluorescence, primary screen (AID 1095).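 Further: score merges 667 nm feature fluorescence with signal to noise over triplicate slides.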 Particulars: 635 nm fluorescence, higher = more signal.
Assay [19] addresses Neurogenic locus notch homolog protein 3 (Homo sapiens) (UniProt Q9UM47). Put plainly: small molecules binding NOTCH3 protein – biochemical, 635/667 nm fluorescence, primary screen (AID 1096). Particulars: small-molecule microarray, 635 nm fluorescence, higher = more signal.
Assay [20] is described as follows: probe aEGFR binding to arrayed compounds – biochemical, biotinylated probe, 635/667 nm fluorescence, primary screen (AID 1097).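 Further: probe is a biotinylated anti-EGFR antibody binding compounds printed on slides; score combines fluorescence near 667 nm and signal to noise of each spot.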 To be noted: small-molecule microarray, higher = more signal.

The source made the active and inactive calls.

Torsin-1A-interacting protein 2 (Homo sapiens), sequence (Q8NFQ8 whole entry, looked up): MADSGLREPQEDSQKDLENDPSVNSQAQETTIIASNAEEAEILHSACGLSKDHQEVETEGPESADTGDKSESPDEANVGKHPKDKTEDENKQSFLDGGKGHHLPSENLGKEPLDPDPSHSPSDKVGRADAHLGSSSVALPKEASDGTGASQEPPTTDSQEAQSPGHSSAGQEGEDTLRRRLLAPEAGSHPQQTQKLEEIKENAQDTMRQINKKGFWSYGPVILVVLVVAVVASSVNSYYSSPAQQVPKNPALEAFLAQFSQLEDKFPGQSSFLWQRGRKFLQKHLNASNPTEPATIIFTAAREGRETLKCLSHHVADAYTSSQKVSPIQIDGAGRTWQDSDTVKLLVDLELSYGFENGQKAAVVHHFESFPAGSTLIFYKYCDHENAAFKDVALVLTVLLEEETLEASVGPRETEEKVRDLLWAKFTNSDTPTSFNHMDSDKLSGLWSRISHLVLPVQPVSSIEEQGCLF
Neurogenic locus notch homolog protein 3 (Homo sapiens), sequence (Q9UM47 whole entry, looked up): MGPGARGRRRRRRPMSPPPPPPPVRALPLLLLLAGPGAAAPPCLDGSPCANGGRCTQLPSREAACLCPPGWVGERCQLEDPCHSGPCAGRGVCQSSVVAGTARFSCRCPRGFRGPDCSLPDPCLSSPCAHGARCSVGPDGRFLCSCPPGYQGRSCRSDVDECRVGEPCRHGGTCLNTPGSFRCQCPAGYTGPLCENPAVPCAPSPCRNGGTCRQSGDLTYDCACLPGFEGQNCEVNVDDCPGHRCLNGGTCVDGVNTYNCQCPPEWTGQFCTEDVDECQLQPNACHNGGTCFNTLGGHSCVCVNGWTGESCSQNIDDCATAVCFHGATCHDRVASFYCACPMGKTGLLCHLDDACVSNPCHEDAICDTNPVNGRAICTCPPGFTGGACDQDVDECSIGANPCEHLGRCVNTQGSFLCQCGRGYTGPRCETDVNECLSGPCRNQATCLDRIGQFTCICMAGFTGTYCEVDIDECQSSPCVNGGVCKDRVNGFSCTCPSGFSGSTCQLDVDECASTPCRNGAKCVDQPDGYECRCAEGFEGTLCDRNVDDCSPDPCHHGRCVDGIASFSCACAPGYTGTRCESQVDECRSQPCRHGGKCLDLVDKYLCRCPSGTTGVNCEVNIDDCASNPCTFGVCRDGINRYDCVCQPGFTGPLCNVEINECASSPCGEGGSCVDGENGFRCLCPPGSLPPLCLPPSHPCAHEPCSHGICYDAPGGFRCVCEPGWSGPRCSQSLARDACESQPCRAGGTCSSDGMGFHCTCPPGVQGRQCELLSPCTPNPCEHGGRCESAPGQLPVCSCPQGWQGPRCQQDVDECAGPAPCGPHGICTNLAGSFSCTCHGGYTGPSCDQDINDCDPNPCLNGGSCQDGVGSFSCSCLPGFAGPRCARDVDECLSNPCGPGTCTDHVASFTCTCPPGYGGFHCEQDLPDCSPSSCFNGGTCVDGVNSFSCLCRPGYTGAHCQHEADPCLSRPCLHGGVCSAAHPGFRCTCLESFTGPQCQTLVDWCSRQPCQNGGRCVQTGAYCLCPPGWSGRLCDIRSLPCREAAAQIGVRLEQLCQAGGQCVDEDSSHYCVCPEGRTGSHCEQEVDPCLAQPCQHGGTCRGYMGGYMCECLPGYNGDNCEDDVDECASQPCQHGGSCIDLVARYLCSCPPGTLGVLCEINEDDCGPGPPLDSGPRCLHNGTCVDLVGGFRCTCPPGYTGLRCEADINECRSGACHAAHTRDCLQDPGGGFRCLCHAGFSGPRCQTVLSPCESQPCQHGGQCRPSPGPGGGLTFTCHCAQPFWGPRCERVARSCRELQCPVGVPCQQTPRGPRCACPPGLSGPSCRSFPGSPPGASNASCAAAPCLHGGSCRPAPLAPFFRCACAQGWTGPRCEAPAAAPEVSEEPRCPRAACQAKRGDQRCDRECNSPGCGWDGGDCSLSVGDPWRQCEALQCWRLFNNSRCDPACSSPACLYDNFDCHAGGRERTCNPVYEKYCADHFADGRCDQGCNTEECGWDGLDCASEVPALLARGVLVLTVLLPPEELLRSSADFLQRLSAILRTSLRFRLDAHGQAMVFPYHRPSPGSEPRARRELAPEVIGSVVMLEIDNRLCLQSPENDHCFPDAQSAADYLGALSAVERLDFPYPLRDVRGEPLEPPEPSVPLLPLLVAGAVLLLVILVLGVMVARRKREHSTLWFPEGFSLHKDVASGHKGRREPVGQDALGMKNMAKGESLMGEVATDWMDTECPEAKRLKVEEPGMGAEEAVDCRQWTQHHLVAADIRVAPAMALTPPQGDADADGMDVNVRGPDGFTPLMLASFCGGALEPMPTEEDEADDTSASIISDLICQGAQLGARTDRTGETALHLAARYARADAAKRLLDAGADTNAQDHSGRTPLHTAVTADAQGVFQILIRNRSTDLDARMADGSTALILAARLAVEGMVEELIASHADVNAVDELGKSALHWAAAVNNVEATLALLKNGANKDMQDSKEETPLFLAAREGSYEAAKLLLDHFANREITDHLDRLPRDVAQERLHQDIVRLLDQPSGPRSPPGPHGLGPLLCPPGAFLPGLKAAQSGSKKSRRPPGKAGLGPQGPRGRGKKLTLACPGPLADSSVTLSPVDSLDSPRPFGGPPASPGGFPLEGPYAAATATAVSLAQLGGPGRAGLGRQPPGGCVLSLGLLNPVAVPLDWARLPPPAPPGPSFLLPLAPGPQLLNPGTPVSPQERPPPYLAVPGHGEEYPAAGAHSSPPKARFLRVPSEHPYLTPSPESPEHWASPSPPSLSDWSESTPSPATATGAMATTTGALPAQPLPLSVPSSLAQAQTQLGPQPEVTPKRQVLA
Pro-neuregulin-1, membrane-bound isoform (Homo sapiens), sequence (Q02297 whole entry, looked up, the tested form may be a part, canonical isoform): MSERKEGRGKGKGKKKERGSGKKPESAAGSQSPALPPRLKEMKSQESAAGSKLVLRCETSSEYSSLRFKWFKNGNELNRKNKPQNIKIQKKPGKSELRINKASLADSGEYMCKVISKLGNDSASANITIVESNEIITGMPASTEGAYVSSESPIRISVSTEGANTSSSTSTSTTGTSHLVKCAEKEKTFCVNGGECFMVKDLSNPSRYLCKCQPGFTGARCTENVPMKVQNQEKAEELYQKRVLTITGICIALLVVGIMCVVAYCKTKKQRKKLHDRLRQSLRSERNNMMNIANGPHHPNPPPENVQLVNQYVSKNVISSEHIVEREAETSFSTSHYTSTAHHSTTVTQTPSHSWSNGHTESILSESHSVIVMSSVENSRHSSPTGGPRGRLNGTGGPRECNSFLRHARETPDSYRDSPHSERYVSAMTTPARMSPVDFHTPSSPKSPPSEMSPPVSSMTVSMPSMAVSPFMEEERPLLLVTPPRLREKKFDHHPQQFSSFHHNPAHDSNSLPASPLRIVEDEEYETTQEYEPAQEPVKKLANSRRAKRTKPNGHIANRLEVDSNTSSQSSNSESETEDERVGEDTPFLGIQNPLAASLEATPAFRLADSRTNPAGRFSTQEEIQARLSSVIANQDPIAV

For `COC(=O)[C@@]1(Cc2ccc(OC)cc2)[C@H]2c3cc(C(=O)N4CCCC4)n(CCc4ccc(O)c(O)c4)c3C[C@H]2CN1C(=O)c1ccccc1`, the composite z-score in assay [1] amounted to 1.65; in assay [2], 0.269; in [3] it was 0.0215; in assay [4], 0.0359; in [5], 1.33; in assay [6], 2.26. For the same compound, the composite z-score in assay [7] was 1.11; in [9], 0.939; in assay [10] it was -0.156; in assay [11] it was -0.445; in assay [15], 3.62; in assay [17], 0.491. Besides, the composite z-score in assay [18] is -0.17; in assay [19], -0.122; in [20] it was 0.212. Further, the z-score is 2.61 (inactive) in [8]; -0.087 (inactive) in assay [12]; 0.208 (inactive) in assay [13]; 0.751 (inactive) in [14]; -0.765 (inactive) in assay [16].
For the compound `COc1ccc(C(=O)Nc2ccc(CN3C(=O)[C@]4(O[C@H](CC(=O)N5CCC[C@H]5CO)[C@@H]([Si](C)(C)c5ccc(OC)cc5)[C@@H]4C)c4ccccc43)cc2)cc1`, the composite z-score in [1] was -0.332; in [2], 0.355; in assay [3], -0.0715; in [4] it was 0.656; in assay [5], 0.351; in assay [6] it was 1.42. For the same compound, the composite z-score in assay [7] was 1.31; in [9] it was -0.0939; in assay [10] it was 0.0749; in assay [11], 1.54; in assay [15], 2.57; in [17], -0.124. Moreover, the composite z-score in [18] was 1.35; in assay [19], 1.1; in assay [20] it was -0.12. Further, the z-score in assay [8] was -1.54 (inactive); in assay [12] it was -0.676 (inactive); in assay [13] it was 0.173 (inactive); in assay [14], -0.539 (inactive); in assay [16], -0.481 (inactive).
In the case of `[N-]=[N+]=NCc1ccccc1[C@@H]1OC(c2ccc(OCCCO)cc2)=N[C@]1(CCS(=O)(=O)c1ccccc1)C(N)=O`, the composite z-score in assay [1] worked out at 0.339; in [2], 0.852; in assay [3], 0.175; in [4] it was 0.647; in assay [5] it was 1.33; in [6] it was 2.06. Besides, the composite z-score in assay [7] is 1.34; in assay [9], 1.71; in [10], -0.165; in [11] it was 1.56; in assay [15], 3.51; in [17], 0.308. Moreover, the values for the composite z-score in assay [18], in assay [19] and in [20] were 0.888, 1.08 and 0.388, respectively. Also, the z-score in assay [8] is 1.81 (inactive); in assay [12] it was 1.16 (inactive); in assay [13], -1.17 (inactive); in [14] it was -0.325 (inactive); in assay [16], 0.901 (inactive).
Take `CC(C)[Si](C#CCCCC#N)(O[C@H](c1ccccc1)c1cn(Cc2cccc(Cl)c2)nn1)C(C)C`: the composite z-score in assay [1] was -0.37; in assay [2], 0.558; in [3], -0.104; in [4] it was 0.689; in assay [5], 0.799; in assay [6], -0.0808. The composite z-score in assay [7] was determined as 0.603; in assay [9], 0.624; in assay [10], 0.136; in [11], 1.52; in assay [15], 1.42; in [17], 0.0322. In addition, the composite z-score is 0.342 in assay [18], 1.13 in assay [19] and 0.0363 in assay [20]. The z-score was -1.04 (inactive) in [8]; -0.135 (inactive) in assay [12]; -0.483 (inactive) in [13]; -3.21 (inactive) in assay [14]; 1.79 (inactive) in assay [16].
As for `COc1ccc([C@H]2C[C@H]3C(Br)=C[C@@]2(CO)C(=O)[C@]32CO2)cc1`, the composite z-score in [1] was -0.035; in assay [2], -0.512; in assay [3], -0.0563; in assay [4], 0.0327; in assay [5] it was 0.269; in assay [6], -0.202. The composite z-score in assay [7] was -0.333; in assay [9] it was 0.0716; in assay [10], -0.175; in assay [11], -0.855; in assay [15], -0.274; in assay [17], 0.0395. For the same compound, the results for the composite z-score in [18], in assay [19] and in assay [20] were -0.472, -0.534 and -0.0799, respectively. Moreover, the z-score in [8] was 1.26 (inactive); in assay [12], -0.658 (inactive); in assay [13], -3.35 (inactive); in assay [14], 0.241 (inactive); in assay [16], -0.687 (inactive).
